Laboratory results published in PubChem BioAssay (NCATS).
Results filed as inconclusive are left out. Activity calls are given as the source filed them. Unless noted, calls follow the shape of the dose curve; as a rule, active = well fitted curve in the direction sought with a large enough effect; inconclusive = small, poorly fitted or top-dose-only effect, or another doubt; inactive = no such curve, though single readings can be large; an effect the other way counts as inactive or inconclusive.

Experiments:
[1] = qHTS profiling for inhibitors of Plasmodium falciparum (3D7) proliferation (AID 743322);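 also: infected erythrocytes exposed to compound for 72 h before lysis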; conditions: P. falciparum 3D7 proliferation; at 28.7 µM (top of the series)
Summary of the method: (§1)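 Erythrocytes infected with P. falciparum (0.3% parasitemia, 2.5% hematocrit) incubated with compounds 72 h at 37 C, 5% CO2. Lysis with saponin/Triton buffer containing SYBR Green I, overnight at room temperature in the dark; DNA fluorescence (485/535 nm) normalised to 0.29 uM artemisinin and DMSO.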

[2] = qHTS profiling for inhibitors of Plasmodium falciparum (DD2) proliferation (AID 743323; call rule not given here); conditions: lower = more inhibition; at 28.7 µM (top of the series)
Summary of the method: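 1536-well qHTS; infected RBCs 0.3% parasitemia/2.5% Hct final; cpd 72 h 37 C 5% CO2; lysis buffer + SYBR Green I, o/n RT dark; FI 485/535; norm. to 0.29 uM artemisinin and DMSO, plate-stack corrected.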

[3] = qHTS profiling for inhibitors of Plasmodium falciparum (HB3) proliferation (AID 743324); conditions: Plasmodium falciparum HB3 blood-stage proliferation; at 28.7 µM (top of the series)
Summary of the method: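 P. falciparum HB3 grown in erythrocytes (0.3% parasitemia, 2.5% hematocrit final) with compound for 72 h at 37 C, 5% CO2. Parasite DNA detected by SYBR Green after saponin/triton lysis overnight; normalized to 0.29 uM artemisinin and DMSO.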

[4] = qHTS profiling of the MIPE4 collection as inhibitors of Plasmodium falciparum (3D7) proliferation (AID 743344; call rule not given here); conditions: P. falciparum 3D7 in erythrocytes, SYBR Green DNA fluorescence, 72 h; at 28.5 µM (top of the series)
Summary of the method: as §1

[5] = qHTS for differential inhibitors of proliferation of Plasmodium falciparum line HB3 (AID 1886); conditions: Potency: Plasmodium falciparum HB3 proliferation inhibition;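 also: parasites grown with compound for 72 h before SYBR Green readout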
[6] = target: Ferritin light chain (Equus caballus) (UniProt P02791); assay: qHTS Validation Assay for Identification of Novel General Anesthetics (AID 2323)
Sequence of Ferritin light chain (Equus caballus) (P02791 2-175 limits assumed): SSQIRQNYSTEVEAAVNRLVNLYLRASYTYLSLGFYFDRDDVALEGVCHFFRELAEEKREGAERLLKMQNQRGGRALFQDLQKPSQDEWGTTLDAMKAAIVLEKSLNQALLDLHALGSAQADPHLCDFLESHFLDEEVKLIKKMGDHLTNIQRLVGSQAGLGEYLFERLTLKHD
Summary of the method: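 10 uM horse-spleen apoferritin + 1-AMA (50% saturated, PBS); cpd pin-transferred, 10 min RT. Ex 380/Em 535 nm endpoint. Activity normalized between free 1-AMA and 1-AMA/apoferritin; 4-parameter Hill fit of concentration-response.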

[7] = target: ATP-dependent DNA helicase Q1 (Homo sapiens) (UniProt P46063); assay: qHTS Validation Assay for Inhibitors of RecQ-Like Dna Helicase 1 (RECQ1) (AID 2353)
Sequence of ATP-dependent DNA helicase Q1 (Homo sapiens) (P46063 whole entry, looked up): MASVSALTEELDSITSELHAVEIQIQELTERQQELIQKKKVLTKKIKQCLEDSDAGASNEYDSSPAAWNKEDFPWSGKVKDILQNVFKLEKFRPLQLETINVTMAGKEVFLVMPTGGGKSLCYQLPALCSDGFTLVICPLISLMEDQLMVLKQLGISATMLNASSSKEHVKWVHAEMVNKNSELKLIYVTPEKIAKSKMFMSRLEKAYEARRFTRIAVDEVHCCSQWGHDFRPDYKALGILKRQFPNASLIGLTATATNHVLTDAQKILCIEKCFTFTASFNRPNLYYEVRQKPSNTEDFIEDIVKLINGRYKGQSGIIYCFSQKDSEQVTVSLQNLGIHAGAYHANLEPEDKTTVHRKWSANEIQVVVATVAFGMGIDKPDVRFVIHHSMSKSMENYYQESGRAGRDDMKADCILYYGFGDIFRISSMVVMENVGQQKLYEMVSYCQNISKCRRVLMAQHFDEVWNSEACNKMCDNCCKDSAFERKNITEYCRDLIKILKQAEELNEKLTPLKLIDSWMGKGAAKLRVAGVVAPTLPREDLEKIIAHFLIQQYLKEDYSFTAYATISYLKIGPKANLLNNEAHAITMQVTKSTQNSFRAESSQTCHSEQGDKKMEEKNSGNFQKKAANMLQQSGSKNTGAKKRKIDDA
Summary of the method: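 50 nM RECQ1T1 preincubated 15 min with compound in Tris pH 8.0 buffer with MgCl2, DTT, Tween-20 and 2.5 ug/ml poly(dI-dC); started with 200 nM TAMRA/BHQ-2 forked duplex and 2 mM ATP. Unwinding read as fluorescence (525/598 nm), two reads 2 h apart.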

[8] = Validation screen for small molecules that induce DNA re-replication in MCF 10A normal breast cells (AID 463097); also: nearly all actives have a fitted effect of over 60% in size
Summary of the method: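 250 MCF 10A cells/well; compound pin-transferred; 48 hr, 37 C, 5% CO2; Hoechst 40 min; imaged 405/500-530 nm. Hits = more high-intensity nuclei.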

[9] = Quantitative high throughput screen for delayed death inhibitors of the malarial parasite plastid, 96 hour incubation (AID 488745);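 also: luciferase-expressing P. falciparum in erythrocytes at 2% hematocrit and 0.1% parasitemia; nearly all actives have a fitted effect of over 70% in size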
Summary of the method: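 Infected erythrocytes were added to compound in Albumax-supplemented RPMI 1640 at 0.1% parasitemia and 2% hematocrit (final), incubated 96 h at 37 C under 5% CO2, then luciferase reagent was added and luminescence measured.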

[10] = Quantitative high throughput screen for delayed death inhibitors of the malarial parasite plastid, 48 hour incubation (AID 488752); also: nearly all actives have a fitted effect of over 65% in size
Summary of the method: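 Readout is firefly luciferase luminescence from a reporter integrated into the parasite genome, with lower signal taken as inhibited growth. Infected red cells (0.1% parasitemia, 2% hematocrit final) are cultured with compound for one 48 h cycle at 37 C.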

[11] = target: M-phase phosphoprotein 8 (Homo sapiens) (UniProt Q99549); assay: qHTS Validation Assay for Inhibitors for MPP8 Chromodomain Interactions with Methylated Histone Tails (AID 488949); also: nearly all actives have a fitted effect of over 55% in size; also: potency is read from the fitted curve at half-maximal effect
Sequence of M-phase phosphoprotein 8 (Homo sapiens) (Q99549 whole entry, looked up): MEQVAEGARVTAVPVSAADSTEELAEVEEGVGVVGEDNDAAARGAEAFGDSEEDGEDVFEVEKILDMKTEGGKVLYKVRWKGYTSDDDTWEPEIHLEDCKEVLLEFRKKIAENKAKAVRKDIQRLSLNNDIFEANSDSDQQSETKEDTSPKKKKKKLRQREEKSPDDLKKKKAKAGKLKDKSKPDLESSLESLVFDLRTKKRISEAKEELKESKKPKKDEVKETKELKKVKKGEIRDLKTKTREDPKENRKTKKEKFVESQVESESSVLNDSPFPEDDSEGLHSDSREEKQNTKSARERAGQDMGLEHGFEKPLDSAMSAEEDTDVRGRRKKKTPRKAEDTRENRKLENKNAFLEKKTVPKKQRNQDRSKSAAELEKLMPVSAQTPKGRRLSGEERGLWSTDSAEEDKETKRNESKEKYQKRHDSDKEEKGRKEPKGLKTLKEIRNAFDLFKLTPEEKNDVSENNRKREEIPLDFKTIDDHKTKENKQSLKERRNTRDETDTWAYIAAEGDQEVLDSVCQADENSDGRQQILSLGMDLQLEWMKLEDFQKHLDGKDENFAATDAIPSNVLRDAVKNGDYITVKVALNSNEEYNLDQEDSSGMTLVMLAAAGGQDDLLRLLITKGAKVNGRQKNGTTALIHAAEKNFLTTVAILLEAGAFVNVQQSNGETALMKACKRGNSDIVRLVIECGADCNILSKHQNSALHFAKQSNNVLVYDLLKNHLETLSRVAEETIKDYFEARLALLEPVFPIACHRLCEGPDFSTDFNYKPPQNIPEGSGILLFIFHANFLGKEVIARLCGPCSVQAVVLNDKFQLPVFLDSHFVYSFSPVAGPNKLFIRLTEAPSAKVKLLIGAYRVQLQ
Summary of the method: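 AlphaScreen read-out: streptavidin donor and nickel chelate acceptor beads (final 10 ug/mL), 30 min in the dark at RT. Complex of 50 nM MPP8 and 50 nM b-H3(1-18)K9me3 peptide had been exposed to compounds for 30 min beforehand.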

[12] = target: Transient receptor potential cation channel subfamily V member 1 (Homo sapiens) (UniProt Q8NER1); assay: HTS Assay for Compounds that Act as Enhancers of the Vanilloid Receptor 1 (AID 488979)
Sequence of Transient receptor potential cation channel subfamily V member 1 (Homo sapiens) (Q8NER1 whole entry, looked up): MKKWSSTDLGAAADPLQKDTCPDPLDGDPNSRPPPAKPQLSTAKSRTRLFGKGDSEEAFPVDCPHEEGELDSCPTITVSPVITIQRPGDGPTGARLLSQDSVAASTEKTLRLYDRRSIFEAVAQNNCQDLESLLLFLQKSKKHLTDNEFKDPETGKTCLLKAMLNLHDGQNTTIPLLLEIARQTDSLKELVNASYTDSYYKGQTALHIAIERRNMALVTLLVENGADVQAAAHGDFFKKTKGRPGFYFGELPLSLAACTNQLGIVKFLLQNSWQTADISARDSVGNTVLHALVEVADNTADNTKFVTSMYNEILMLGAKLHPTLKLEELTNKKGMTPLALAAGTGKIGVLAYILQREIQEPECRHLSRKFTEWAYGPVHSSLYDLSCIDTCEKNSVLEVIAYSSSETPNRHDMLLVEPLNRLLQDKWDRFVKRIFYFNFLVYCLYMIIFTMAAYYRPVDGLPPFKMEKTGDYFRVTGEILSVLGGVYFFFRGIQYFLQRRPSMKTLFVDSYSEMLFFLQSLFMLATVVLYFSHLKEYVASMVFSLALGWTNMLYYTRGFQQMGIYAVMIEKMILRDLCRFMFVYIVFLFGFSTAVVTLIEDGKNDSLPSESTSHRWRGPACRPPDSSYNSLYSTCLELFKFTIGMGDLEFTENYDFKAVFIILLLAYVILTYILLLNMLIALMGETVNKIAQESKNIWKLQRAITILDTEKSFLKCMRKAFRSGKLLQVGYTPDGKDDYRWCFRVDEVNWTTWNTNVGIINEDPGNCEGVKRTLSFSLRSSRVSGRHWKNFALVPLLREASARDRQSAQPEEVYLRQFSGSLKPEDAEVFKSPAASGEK
Summary of the method: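 TRPV1 cells loaded with Fluo-8 calcium dye; compound added and Ca2+ signal (ex 480/em 520 nm) followed 3 min, then capsaicin at EC20 added and read 2 more min to detect enhancement.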

[13] = target: Thyrotropin receptor (Homo sapiens) (UniProt P16473); assay: qHTS Assay for Antagonists of the Thyroid Stimulating Hormone Receptor (AID 488980)
Sequence of Thyrotropin receptor (Homo sapiens) (P16473 whole entry, looked up): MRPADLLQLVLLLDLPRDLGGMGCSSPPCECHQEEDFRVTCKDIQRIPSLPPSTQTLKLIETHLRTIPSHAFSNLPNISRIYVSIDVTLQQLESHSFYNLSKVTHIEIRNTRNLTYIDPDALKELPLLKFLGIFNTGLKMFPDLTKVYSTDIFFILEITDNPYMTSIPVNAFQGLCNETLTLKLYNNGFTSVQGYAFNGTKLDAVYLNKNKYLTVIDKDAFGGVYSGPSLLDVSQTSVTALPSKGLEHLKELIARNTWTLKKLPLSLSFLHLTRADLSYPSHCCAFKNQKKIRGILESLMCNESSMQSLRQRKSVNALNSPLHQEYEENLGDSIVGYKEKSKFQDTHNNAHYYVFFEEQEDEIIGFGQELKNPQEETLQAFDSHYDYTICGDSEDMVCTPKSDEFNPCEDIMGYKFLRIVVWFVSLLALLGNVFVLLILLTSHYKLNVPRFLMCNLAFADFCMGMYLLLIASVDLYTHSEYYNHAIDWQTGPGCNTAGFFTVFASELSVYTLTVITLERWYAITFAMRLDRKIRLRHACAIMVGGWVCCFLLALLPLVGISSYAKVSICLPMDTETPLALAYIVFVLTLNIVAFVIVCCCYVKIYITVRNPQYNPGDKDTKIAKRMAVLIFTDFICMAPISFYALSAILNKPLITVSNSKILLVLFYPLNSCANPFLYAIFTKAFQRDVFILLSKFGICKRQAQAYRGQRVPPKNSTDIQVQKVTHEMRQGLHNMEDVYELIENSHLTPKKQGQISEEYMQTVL
Summary of the method: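 TSHR-HEK293 cells; 70 uM RO 20-1724 PDE inhibitor; compound + EC80 TSH (4 nM final); anti-cAMP cryptate antibody/cAMP-d2 in lysis buffer, 30 min RT; HTRF 665/620 nm read.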

[14] = target: Galactokinase (Homo sapiens) (UniProt P51570); assay: qHTS Validation Assay for Inhibitors of Human Galactokinase (GALK) (AID 493189)
Sequence of Galactokinase (Homo sapiens) (P51570 whole entry, looked up): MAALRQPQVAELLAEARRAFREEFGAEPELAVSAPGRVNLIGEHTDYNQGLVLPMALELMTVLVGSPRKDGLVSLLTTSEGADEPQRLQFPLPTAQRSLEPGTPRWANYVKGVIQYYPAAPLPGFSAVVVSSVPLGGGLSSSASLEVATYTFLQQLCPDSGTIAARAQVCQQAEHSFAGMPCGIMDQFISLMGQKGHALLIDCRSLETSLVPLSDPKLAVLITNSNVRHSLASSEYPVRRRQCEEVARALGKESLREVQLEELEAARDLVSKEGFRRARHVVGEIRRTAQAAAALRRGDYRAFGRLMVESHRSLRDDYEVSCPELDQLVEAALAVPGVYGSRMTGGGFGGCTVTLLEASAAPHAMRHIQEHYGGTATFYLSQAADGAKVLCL
Summary of the method: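 Luminescence from leftover ATP (Kinase-Glo Plus, 10 min) served as read-out after a 1 h room-temperature reaction of 5 nM GALK, 100 uM galactose and 35 uM ATP at pH8.0.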

[15] = Validation screen for small molecules that induce DNA re-replication in SW480 colon adenocarcinoma cells (AID 504364)
Summary of the method: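 250 cells/well; compound pinned in; 48 hr, 37 C, 5% CO2; Hoechst added, 40 min; nuclear fluorescence imaged, 405 ex / 500-530 em; re-replication scored as increase in high-intensity nuclei.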

[16] = test system: Zika virus NS2B-NS3 protease (unlinked complex); assay: Primary screen GU Rhodamine qHTS for Zika virus inhibitors: Unlinked NS2B-NS3 protease assay (AID 1347159); also: nearly all actives have a fitted effect of over 60% in size; also: potency is read from the fitted curve at half-maximal effect
Summary of the method: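 A qHTS format was used, with compound concentrations ranging up to 114 microM. Each compound was preincubated with 25 nM NS2B-NS3 protease, and the substrate was then added at 1.5 microM. Curves were fitted with a 4-parameter Hill model.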

[17] = target: Phospholipid hydroperoxide glutathione peroxidase GPX4 (Homo sapiens) (UniProt P36969); assay: Primary qHTS Assay for Inhibitors of Recombinant Selenoprotein Glutathione Peroxidase 4 (GPX4) (AID 1845192); conditions: outcome: dose series up to 50 µM unless noted; also: nearly all actives have a fitted effect of over 65% in size
Sequence of Phospholipid hydroperoxide glutathione peroxidase GPX4 (Homo sapiens) (P36969 whole entry, looked up): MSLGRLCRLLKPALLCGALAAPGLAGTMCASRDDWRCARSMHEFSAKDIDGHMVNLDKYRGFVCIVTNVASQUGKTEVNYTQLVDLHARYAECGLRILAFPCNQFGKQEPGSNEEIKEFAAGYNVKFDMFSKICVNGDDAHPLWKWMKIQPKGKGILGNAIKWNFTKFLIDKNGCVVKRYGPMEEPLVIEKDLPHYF
Summary of the method: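 GR-coupled assay: recombinant GPX4 preincubated 30 min with compound at room temperature; final 200 nM GPX4, 1 mM GSH, 0.5 mM cumene hydroperoxide, 0.5 mM NADPH, 100 nM GR, 0.01% BSA, pH 7.5 Tris. NADPH fluorescence (340/450 nm) read at 0 and 15 min.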

[18] = target: Luciferin 4-monooxygenase (Photinus pyralis) (UniProt P08659); assay: Primary firefly luciferase (FLuc) qHTS assay for identification of artifact compounds. (AID 1845220); also: nearly all actives have a fitted effect of over 60% in size
Summary of the method: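 Titrated compounds were incubated 15 min at RT, protected from light, with luciferin and ATP at 10 uM; reaction started with 10 nM FLuc, luminescence imaged at 5 min, and concentration-response fitted by Hill equation.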

[19] = Primary fluorescence-based thiol-reactive (MSTI) qHTS assay for identification of artifact compounds. (AID 1845221);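 also: thiol-reactive compounds lower the probe fluorescence signal; nearly all actives have a fitted effect of over 65% in size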
Summary of the method: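 qHTS titration of compound; 4 uM MSTI, PBS pH 7.4, 2% DMSO; 1 h RT, dark; fluorescence 525/598 nm; normalized to Acetyl-MSTI and MSTI; 4-parameter Hill fit.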

[20] = Primary redox qHTS assay for identification of artifact compounds. (AID 1845223)
Summary of the method: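 Amplex Red (25 uM) and HRP (250 mU/mL) in HBSS, with compounds for 15 min, then 250 uM DTT for 30 min, room temperature, dark. Fluorescence 525/598 nm read; normalized to DMSO and 10 uM DA3003; Hill fit.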

CC(C)N=C(N)N=C(N)Nc1ccc(Cl)cc1
0.237%: activity, percent of control [2]
-0.519%: remaining parasite growth % (stronger effect = lower value) [1]
0.187%: remaining proliferation (% of control), lower = more inhibition [3]
5.61%: parasite growth, % of DMSO control [4]

O=C(Nc1cc(C(=O)Nc2ccc(S(=O)(=O)O)cc2S(=O)(=O)O)cc(C(=O)Nc2ccc(S(=O)(=O)O)cc2S(=O)(=O)O)c1)Nc1cc(C(=O)Nc2ccc(S(=O)(=O)O)cc2S(=O)(=O)O)cc(C(=O)Nc2ccc(S(=O)(=O)O)cc2S(=O)(=O)O)c1
inactive: Potency [5] | outcome [6] | Potency [7] | Potency [8] | Potency [9] | Potency [10] | outcome [12] | outcome [13] | outcome [14] | outcome [15]
active: Potency [11] 6.31 µM

C/C=C/C[C@@H](C)[C@@H](O)[C@H]1C(=O)N[C@@H](CC)C(=O)N(C)CC(=O)N(C)[C@@H](CC(C)C)C(=O)N[C@@H](C(C)C)C(=O)N(C)[C@@H](CC(C)C)C(=O)N[C@@H](C)C(=O)N[C@H](C)C(=O)N(C)[C@@H](CC(C)C)C(=O)N(C)[C@@H](CC(C)C)C(=O)N(C)[C@H](C(C)C)C(=O)N1C
inactive: Potency [16] | Potency [17] | Potency [18] | Potency [19] | Potency [20]

O=C(CCCCCCC(=O)Nc1ccc(C2OC(CSc3nc(-c4ccccc4)c(-c4ccccc4)o3)CC(c3ccc(CO)cc3)O2)cc1)NO (stereo unspecified)
active: Potency [16] 39.8 µM
inactive: Potency [17] | Potency [18] | Potency [19] | Potency [20]

NC(CCC(=O)NCS(=O)(=O)O)C(=O)O (stereo unspecified)
inactive: Potency [5] | outcome [6] | Potency [7] | Potency [8] | Potency [9] | Potency [10] | Potency [11] | outcome [12] | outcome [13] | outcome [14] | outcome [15]
